GBA activity up – increases beta-glucosidase activity in Gaucher fibroblasts; activation, % at 10 µM; P04062; L444P Gaucher fibroblasts, 4-MU-glucoside fluorescence, 3 days; AID 784; 30,000 compounds, 0.44% hits; in the data active means activation above about 65%;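 further: 0% = vehicle wells and 100% = positive control wells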
Target sequence (P04062 whole entry L483P): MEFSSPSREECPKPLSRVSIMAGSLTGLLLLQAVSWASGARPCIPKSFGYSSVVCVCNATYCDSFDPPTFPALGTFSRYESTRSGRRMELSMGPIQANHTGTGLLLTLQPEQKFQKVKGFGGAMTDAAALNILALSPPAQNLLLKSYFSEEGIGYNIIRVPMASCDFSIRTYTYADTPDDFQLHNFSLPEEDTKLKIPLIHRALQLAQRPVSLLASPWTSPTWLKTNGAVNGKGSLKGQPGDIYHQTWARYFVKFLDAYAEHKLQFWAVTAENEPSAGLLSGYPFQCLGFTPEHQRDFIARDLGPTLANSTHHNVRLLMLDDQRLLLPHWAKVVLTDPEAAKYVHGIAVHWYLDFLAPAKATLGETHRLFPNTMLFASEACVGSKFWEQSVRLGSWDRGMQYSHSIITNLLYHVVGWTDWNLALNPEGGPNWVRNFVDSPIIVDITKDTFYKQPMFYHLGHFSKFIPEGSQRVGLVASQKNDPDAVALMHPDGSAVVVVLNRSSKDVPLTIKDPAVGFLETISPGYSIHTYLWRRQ
* = called active by the depositor. Shown is part of a subset that was picked to be rich in hits.

SMILES | GBA activity up
Cn1c(Cc2ccccc2)nnc1SCC(=O)Nc1ccccc1N1CCOCC1 | 96.1*
COC(=O)COC(=O)c1ccc(Oc2nc(OC)nc(N(C)C)n2)cc1 | 3.3
Cc1cc2c(C)cc(=O)oc2c2c1NCCC2 | 75.7*
COc1ccccc1C(=O)N(Cc1cccs1)C1CCS(=O)(=O)C1 (stereo unspecified) | -21.2
CC(=O)Nc1sc2c(c1CN1CCN(c3ccccn3)CC1)CCCC2 | -12.9
Cc1cc(C)cc(N(CC(=O)NCc2cccnc2)S(C)(=O)=O)c1 | -7.9
CC(=O)N1CCc2cc(Br)cc(S(=O)(=O)NCCN3CCCCC3C)c21 (stereo unspecified) | 78.4*
O=C(O)C(c1ccccc1)N1CCCC1 (stereo unspecified) | -2.9
COc1ccc(CNC(=O)c2ccc(NS(=O)(=O)c3c(C)noc3C)cc2)cc1 | 12.9
COCCN(CCOC)S(=O)(=O)c1ccc(C(=O)Nc2nnc(C)o2)cc1 | -8.5
CSc1ncccc1C(=O)OCC(=O)NC(=O)NCCC(C)C | -17.8
COCCn1c(C)cc(C(=O)CSc2nnc3scc(-c4ccc(Cl)cc4)n23)c1C | 5.8
O=C(NCc1ccco1)C1Cc2ccccc2CN1S(=O)(=O)c1ccccc1F (stereo unspecified) | -0.6
CC(=O)c1cccc(NC(=O)N2CCCC2C(=O)NC2CCCCC2)c1 (stereo unspecified) | -9.9
Cn1c(/C(C#N)=C(\O)c2ccc(S(=O)(=O)N3CCCCC3)cc2)nc2ccccc21 | 70.9*
CCS(=O)(=O)N1CCN(Cc2nc3ccccc3c(=O)[nH]2)CC1 | -8.8
CC(C)n1nnnc1SCC(=O)Nc1ccccc1N1CCOCC1 | -13.6
CC1=C(C(=O)Nc2cccnc2)C(c2ccncc2)n2nnnc2N1 (stereo unspecified) | 69.9*
CC(=O)c1cccc(NC(=O)N2CCCC2C(=O)Nc2ccccc2C)c1 (stereo unspecified) | -20.1
Oc1ccc(C(=S)N2CCCCC2)cc1Cl | 9.6
COc1ccccc1NC(=O)C1=C(C)Nc2nnnn2C1c1ccncc1 (stereo unspecified) | -12.6
O=C(CN1C(=O)c2ccccc2S1(=O)=O)NCCSC1CCCCC1 | 811.6*
Cc1ccc2c3c(c(SCC(=O)Nc4nonc4C)nc2c1)CCCC3 | 14.3
c1ccc(-n2cnnc2SCc2nc3ccccc3s2)cc1 | -18.9
CCOc1ccc(N2CC(C(=O)Nc3cccc(C)c3C)CC2=O)cc1 (stereo unspecified) | 2.8
SMILES | GBA activity up
CC(=O)Nc1cccc(NC(=O)C2CCCN2C(=O)Nc2ccc(C)cc2)c1 (stereo unspecified) | 80.4*
COc1cc2cc(CN(Cc3cccnc3)C(=O)NCc3ccccc3)c(=O)[nH]c2cc1OC | 21.8
Cc1cc(C(=O)OCC(=O)NCCc2ccccc2)c(C)o1 | -2.7
COCCn1c(=N)c(C(=O)NCCc2ccc(OC)cc2)cc2c(=O)n3cccc(C)c3nc21 | -23.9
O=C(CN1CCN(c2ccc(F)cc2)CC1)OCc1ccccc1 | -10.2
O=C(CSc1nnc2c(n1)[nH]c1ccc(F)cc12)OCc1ccccc1 | 76.5*
COc1ccccc1CC(=O)NCC1CCCO1 (stereo unspecified) | 9.6
Cc1cc(C)cc(NC(=O)CN(C)S(=O)(=O)c2cccc3nsnc23)c1 | -40.1
CCN=C1SC(CC(=O)Nc2ccccc2)C(=O)N1CC (stereo unspecified) | 5.8
Cc1ccc(C)c(NC(=O)C2CC(O)CN2C(=O)OC(C)(C)C)c1 (stereo unspecified) | 71.8*
COc1ccc(S(=O)(=O)N(CC(=O)N2CCN(C)CC2)c2ccccc2)cc1OC | -47.9
O=C(NCCCN1CCc2ccccc2C1)C1CCN(S(=O)(=O)N2CCCC2)CC1 | 6.7
Cc1cc(NC(=O)CSc2nc(-c3ccccc3)c(C#N)c(=O)[nH]2)no1 | 6.4
Cc1cc(S(=O)(=O)NCCCN2CCOCC2)ccc1F | -7.1
CC(C)(C)N1C(=O)c2ccc(C(=O)O)cc2C1=O | 7.3
CCc1cc2c(=O)c(-n3cnc4ccccc43)coc2cc1O | -12.2
Cc1nc(N2CCC(C)CC2)c2c(C)c(C(=O)O)sc2n1 | -18.3
Cc1cc(C)nc(-n2nc(C)cc2NC(=O)c2cc(=O)c3ccccc3o2)n1 | 10.7
C#CC1(O)CC(C)N(C)C(C)C1 (stereo unspecified) | 31.8
COCCCN1C(=O)C(=O)/C(=C(/O)c2ccc(C)cc2)C1c1ccccc1 (stereo unspecified) | -9.1
CC12CCC(c3c(C(=O)Nc4nccs4)nn(-c4ccccc4)c31)C2(C)C (stereo unspecified) | 2.4
CC1(C)OC(=O)C2(Cc3ccccc3N3CCCCC32)C(=O)O1 (stereo unspecified) | -58.3
CCOC(=O)c1c(C)n(C)c2ccc(OC(C)C(=O)OC)cc12 (stereo unspecified) | 72.2*
Cc1cccc(NC(=O)C2CC(O)CN2C(=O)OCc2ccccc2)c1 (stereo unspecified) | 20.6
CC(=O)Nc1ccccc1C(=O)N1CC(C)OC(C)C1 (stereo unspecified) | -12.6
SMILES | GBA activity up
C=CCN1CCN(C(c2ccccc2)c2nnnn2CCC(C)C)CC1 (stereo unspecified) | -3.9
O=C(NCCCN1CCOCC1)c1cccs1 | 0.6
CCCCN(C)CCNC(=O)c1ccc2c(c1)NC(=O)C(N1CCCCC1)S2 (stereo unspecified) | -16.2
COc1ccc(S(=O)(=O)NCC(=O)N(CC(=O)NCC2CCCO2)c2ccccc2C)cc1 (stereo unspecified) | 71.6*
CCOC(=O)C(C(C)=O)c1c(Br)c(O)c(O)c2c(C(=O)c3ccc(C)cc3)coc12 (stereo unspecified) | 7.0
COCc1nnc(NC(=O)c2ccc(S(=O)(=O)N(C)C3CCCCC3)cc2)o1 | 78.8*
CCOc1ccc(C(=O)N2CCC(C(=O)c3ccc4c(c3)OCCO4)CC2)cc1 | -63.3
COc1ccc(/C(O)=C(\C#N)c2nc3ccccc3n2C)cc1OC | 1.8
C=CCn1c(-c2c[nH]c3ccccc23)n[nH]c1=S | 66.9*
O=C1c2ccccc2C(=O)N1CCCc1nc(-c2ccccn2)no1 | -3.7
CCOc1ccccc1-n1c(SCC(=O)N(CC)CC)nnc1-c1ccccn1 | -0.1
CN(C)C(C(=O)NC1CCCCC1)c1ccc(Cl)cc1 (stereo unspecified) | -23.3
CSc1nc2ccccc2n1CC(=O)Nc1c(C)n(C)n(-c2ccccc2)c1=O | -12.2
COc1ccc(CNC(=O)CCCNS(=O)(=O)c2cccc3nonc23)cc1 | 183.0*
O=S(=O)(NCc1csc(-c2cccnc2)n1)c1ccc2c(c1)OCCO2 | 109.3*
Cc1ccc(-c2nnn(CC(=O)Nc3ccccc3N3CCOCC3)n2)cc1 | -17.8
CCCCC(=O)NC(Nc1nc(C2CC2)cs1)(C(=O)OCC)C(F)(F)F (stereo unspecified) | -8.1
Cc1c(NC(=O)CCc2ccc(S(=O)(=O)N3CCOCC3)cc2)c(=O)n(-c2ccccc2)n1C | -10.2
Cc1cc(C)nc(-n2nc(C)cc2Nc2ccccc2)n1 | 1.0
CC(C)(C)NC(=O)c1ccccc1-c1nc(-c2ccccc2Cl)no1 | -8.9
Cc1ccc(CNC(=O)Nc2cccs2)cc1 | -2.5
COc1ccccc1NC(=O)C1=C(C)Nc2ncnn2C1c1ccccc1C (stereo unspecified) | -28.2
COc1cccc(NC(=O)c2ocnc2C)c1 | -2.5
O=C(CCCNS(=O)(=O)c1cccc2nsnc12)NCc1ccccc1 | -15.7
Cc1ccnc(NC(=O)CCC(=O)N(CC(=O)NC2CCCCC2)CC2CCCO2)c1 (stereo unspecified) | -8.6
O=C(Cn1ncc2c(=O)oc3ccccc3c21)Nc1nc2ccccc2s1 | 13.4

From PubChem
